# Measurements taken from the supplement of paper PMC6555819.
# What was measured:
# Assay in all cases: PBM binding z-score (relative to random genomic background probes); higher = stronger binding; sequences stand for … in GC…GCGATTGACAGCGTAGAATGAAGG
# [1] = tested on: FXR:RXRa (NR concentration 270 nM, RXRa partner concentration 90 nM)
# Outline: (§1)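 Each nuclear receptor dimer, without ligand, was incubated for 1 h on custom Agilent 4×180K protein-binding microarrays. Binding was detected with antibodies against each partner (one per run), and scanned fluorescence was regression-normalized. The binding z-scores are referenced to random human genomic background probes.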
# [2] = tested on: LXRa:RXRa (NR concentration 270 nM, RXRa partner concentration 90 nM)
# Outline: as §1
# [3] = tested on: LXRa homodimer (NR concentration 270 nM)
# Outline: as §1
# [4] = tested on: LXRb:RXRa (NR concentration 270 nM, RXRa partner concentration 90 nM)
# Outline: as §1
# [5] = tested on: LXRb homodimer (NR concentration 270 nM)
# Outline: as §1
# [6] = tested on: PPARa:RXRa (NR concentration 270 nM, RXRa partner concentration 90 nM)
# Outline: as §1
# [7] = tested on: PPARg:RXRa (NR concentration 180 nM, RXRa partner concentration 90 nM)
# Outline: as §1
# [8] = tested on: PPARg:RXRa 270nM:90nM, anti-RXR (NR concentration 270 nM, RXRa partner concentration 90 nM)
# Outline: as §1
# [9] = tested on: PPARg:RXRa 30nM:10nM, anti-RXR (NR concentration 30 nM, RXRa partner concentration 10 nM)
# Outline: as §1
# [10] = tested on: PPARg:RXRa 90nM:30nM, anti-RXR (NR concentration 90 nM, RXRa partner concentration 30 nM)
# Outline: as §1
# [11] = tested on: PPARg:RXRa DBDmut IVT, anti-RXR (DBD mutation: RXRa K156A/R161A, NR concentration 270 nM, RXRa partner concentration 90 nM)
# Outline: as §1
# [12] = tested on: PPARg:RXRa IVT, anti-PPARg (NR concentration 270 nM, RXRa partner concentration 90 nM)
# Outline: as §1
# [13] = tested on: PPARg DBDmut:RXRa IVT, anti-PPARg (DBD mutation: PPARg1 K132A/R137A, NR concentration 270 nM, RXRa partner concentration 90 nM)
# Outline: as §1
# [14] = tested on: PPARg DBDmut IVT, anti-PPARg (DBD mutation: PPARg1 K132A/R137A, NR concentration 270 nM)
# Outline: as §1
# [15] = tested on: PPARg homodimer (NR concentration 180 nM)
# Outline: as §1
# [16] = tested on: PXR:RXRa (NR concentration 270 nM, RXRa partner concentration 90 nM)
# Outline: as §1
# [17] = tested on: PXR homodimer (NR concentration 270 nM)
# Outline: as §1
# [18] = tested on: RARa:RXR (NR concentration 270 nM, RXRa partner concentration 90 nM)
# Outline: as §1
# [19] = tested on: RARa homodimer (NR concentration 270 nM)
# Outline: as §1
# [20] = tested on: RARb:RXRa (NR concentration 270 nM, RXRa partner concentration 90 nM)
# Outline: as §1
sequence,measurement,setting,value
CTGACTGGGGCATAAGGTTACCATAAGCCAGCCC,PBM binding z-score,[1],0.671
same,PBM binding z-score,[2],2.05
same,PBM binding z-score,[3],0.0158
same,PBM binding z-score,[4],1.61
same,PBM binding z-score,[5],-0.345
same,PBM binding z-score,[6],2.69
same,PBM binding z-score,[7],3.2
same,PBM binding z-score,[8],3.99
same,PBM binding z-score,[9],2.16
same,PBM binding z-score,[10],3.9
same,PBM binding z-score,[11],4.6
same,PBM binding z-score,[12],4.79
same,PBM binding z-score,[13],0.707
same,PBM binding z-score,[14],-0.07
same,PBM binding z-score,[15],1.02
same,PBM binding z-score,[16],0.767
same,PBM binding z-score,[17],-0.461
same,PBM binding z-score,[18],1.62
same,PBM binding z-score,[19],-0.242
same,PBM binding z-score,[20],1.94
CCTGCTAGATCAATGGTCAGCTAAAGCAGCTCGC,PBM binding z-score,[1],-0.932
same,PBM binding z-score,[2],-0.902
same,PBM binding z-score,[3],-0.811
same,PBM binding z-score,[4],-0.945
same,PBM binding z-score,[5],-0.566
same,PBM binding z-score,[6],-0.697
same,PBM binding z-score,[7],-0.182
same,PBM binding z-score,[8],0.115
same,PBM binding z-score,[9],-0.8
same,PBM binding z-score,[10],-0.292
same,PBM binding z-score,[11],-0.539
same,PBM binding z-score,[12],-0.867
same,PBM binding z-score,[13],-1.21
same,PBM binding z-score,[14],-1.31
same,PBM binding z-score,[15],-0.942
same,PBM binding z-score,[16],-0.879
same,PBM binding z-score,[17],-0.691
same,PBM binding z-score,[18],-0.744
same,PBM binding z-score,[19],-0.962
same,PBM binding z-score,[20],-0.116
CGAACTAGGTCAGAACAGGACAGTGGAGGATGAT,PBM binding z-score,[1],1.69
same,PBM binding z-score,[2],0.958
same,PBM binding z-score,[3],-0.201
same,PBM binding z-score,[4],0.242
same,PBM binding z-score,[5],-0.2
same,PBM binding z-score,[6],2.93
same,PBM binding z-score,[7],5.08
same,PBM binding z-score,[8],4.33
same,PBM binding z-score,[9],1.86
same,PBM binding z-score,[10],3.73
same,PBM binding z-score,[11],7.32
same,PBM binding z-score,[12],7.18
same,PBM binding z-score,[13],1.32
same,PBM binding z-score,[14],0.317
same,PBM binding z-score,[15],0.748
same,PBM binding z-score,[16],0.65
same,PBM binding z-score,[17],-0.155
same,PBM binding z-score,[18],0.722
same,PBM binding z-score,[19],0.321
same,PBM binding z-score,[20],2.99
GGAACGAGGGCAAATTTGATAGCATCTGTCGACG,PBM binding z-score,[1],0.712
same,PBM binding z-score,[2],0.506
same,PBM binding z-score,[3],-0.407
same,PBM binding z-score,[4],0.682
same,PBM binding z-score,[5],0.0825
same,PBM binding z-score,[6],1.51
same,PBM binding z-score,[7],1.19
same,PBM binding z-score,[8],1.13
same,PBM binding z-score,[9],-0.00323
same,PBM binding z-score,[10],0.82
same,PBM binding z-score,[11],3.93
same,PBM binding z-score,[12],2.76
same,PBM binding z-score,[13],0.00863
same,PBM binding z-score,[14],-0.28
same,PBM binding z-score,[15],0.201
same,PBM binding z-score,[16],0.608
same,PBM binding z-score,[17],0.0405
same,PBM binding z-score,[18],0.115
same,PBM binding z-score,[19],0.0323
same,PBM binding z-score,[20],2.19
TCGAGTAGGTTAGACGGGGCATTCAGCCAACATA,PBM binding z-score,[1],0.121
same,PBM binding z-score,[2],0.00602
same,PBM binding z-score,[3],-0.343
same,PBM binding z-score,[4],0.522
same,PBM binding z-score,[5],-0.523
same,PBM binding z-score,[6],0.783
same,PBM binding z-score,[7],0.118
same,PBM binding z-score,[8],0.993
same,PBM binding z-score,[9],1.05
same,PBM binding z-score,[10],1.04
same,PBM binding z-score,[11],2.22
same,PBM binding z-score,[12],0.996
same,PBM binding z-score,[13],-0.111
same,PBM binding z-score,[14],0.319
same,PBM binding z-score,[15],-0.139
same,PBM binding z-score,[16],-0.0359
same,PBM binding z-score,[17],-0.369
same,PBM binding z-score,[18],-0.135
same,PBM binding z-score,[19],-0.49
same,PBM binding z-score,[20],0.612
GCTTGTAGATCAAGGTTAAAAAAGACTAAGCTAA,PBM binding z-score,[1],0.221
same,PBM binding z-score,[2],1.35
same,PBM binding z-score,[3],-0.113
same,PBM binding z-score,[4],0.828
same,PBM binding z-score,[5],-0.501
same,PBM binding z-score,[6],1.84
same,PBM binding z-score,[7],1.19
same,PBM binding z-score,[8],2.38
same,PBM binding z-score,[9],0.522
same,PBM binding z-score,[10],1.79
same,PBM binding z-score,[11],1.05
same,PBM binding z-score,[12],1.23
same,PBM binding z-score,[13],0.281
same,PBM binding z-score,[14],0.272
same,PBM binding z-score,[15],0.282
same,PBM binding z-score,[16],0.574
same,PBM binding z-score,[17],-0.0589
same,PBM binding z-score,[18],1.15
same,PBM binding z-score,[19],0.0785
same,PBM binding z-score,[20],0.688
GCTTGTAGATCAAGGTTAAGAGAGACTAAGCTAA,PBM binding z-score,[1],-0.00904
same,PBM binding z-score,[2],0.508
same,PBM binding z-score,[3],-0.353
same,PBM binding z-score,[4],0.119
same,PBM binding z-score,[5],-0.894
same,PBM binding z-score,[6],1.36
same,PBM binding z-score,[7],0.796
same,PBM binding z-score,[8],2.03
same,PBM binding z-score,[9],0.342
same,PBM binding z-score,[10],1.44
same,PBM binding z-score,[11],1.35
same,PBM binding z-score,[12],1.01
same,PBM binding z-score,[13],0.118
same,PBM binding z-score,[14],-0.183
same,PBM binding z-score,[15],0.193
same,PBM binding z-score,[16],0.187
same,PBM binding z-score,[17],-0.0843
same,PBM binding z-score,[18],0.668
same,PBM binding z-score,[19],-0.213
same,PBM binding z-score,[20],0.688
TCGAGTAGCTTAGTCGGGGCATTCAGCCAACATA,PBM binding z-score,[1],-0.445
same,PBM binding z-score,[2],-0.555
same,PBM binding z-score,[3],-0.699
same,PBM binding z-score,[4],-0.343
same,PBM binding z-score,[5],-0.785
same,PBM binding z-score,[6],-0.102
same,PBM binding z-score,[7],-0.707
same,PBM binding z-score,[8],-0.0775
same,PBM binding z-score,[9],0.66
same,PBM binding z-score,[10],0.255
same,PBM binding z-score,[11],0.289
same,PBM binding z-score,[12],-0.763
same,PBM binding z-score,[13],-1.22
same,PBM binding z-score,[14],-0.887
same,PBM binding z-score,[15],-1.34
same,PBM binding z-score,[16],-0.503
same,PBM binding z-score,[17],-1.1
same,PBM binding z-score,[18],-0.495
same,PBM binding z-score,[19],-0.83
same,PBM binding z-score,[20],-0.355
CCTACTGGGCCATTCAGGGGTCATTGATCATATG,PBM binding z-score,[1],3.39
same,PBM binding z-score,[2],3.59
same,PBM binding z-score,[3],3.43
same,PBM binding z-score,[4],4.16
same,PBM binding z-score,[5],-0.118
same,PBM binding z-score,[6],4.49
same,PBM binding z-score,[7],2.95
same,PBM binding z-score,[8],3.73
same,PBM binding z-score,[9],1.27
same,PBM binding z-score,[10],2.64
same,PBM binding z-score,[11],3.55
same,PBM binding z-score,[12],4.44
same,PBM binding z-score,[13],-0.679
same,PBM binding z-score,[14],-0.364
same,PBM binding z-score,[15],2.13
same,PBM binding z-score,[16],5.18
same,PBM binding z-score,[17],1.05
same,PBM binding z-score,[18],5.59
same,PBM binding z-score,[19],0.603
same,PBM binding z-score,[20],3.03
